The results in this text go back to PubChem BioAssay (EPA / NIEHS).

Read-out in assay [1]: Interleukin-8 (IL8), CXCL8 (gene 3576)
Nature of the assay: BSK_3C_IL8: BioMAP Diversity Plus: 3C Assay for Interleukin-8 (IL8) Biomarker Activity (AID 2283020). The conditions noted are these: primary human endothelial cells (HUVEC); actives raise or lower the signal. In a few lines:
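ELISA read-out of IL-8 from human umbilical vein endothelium, measured 24 h after chemical dosing. Activity is expressed relative to DMSO negative control, with both increases and decreases fitted.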

Read-out in assay [2]: Monokine induced gamma interferon (MIG), CXCL9 (gene 4283)
Nature of the assay: BSK_3C_MIG: BioMAP Diversity Plus: 3C Assay for Monokine induced gamma interferon (MIG) Biomarker Activity (AID 2283021). The conditions noted are these: primary human endothelial cells (HUVEC); actives raise or lower the signal. The procedure, abridged: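 Read-out is ELISA detection of MIG on human umbilical vein endothelial cells, taken 24 h after dosing. Gain or loss of signal was scored relative to DMSO controls using bidirectional curve fitting.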

The target in assay [3] is human Vitamin D Receptor (VDR), VDR (gene 7421) (UniProt P11473). Nature of the assay: ATG_VDR_TRANS: Attagene TRANS-FACTORIAL HepG2 Assay for human Vitamin D Receptor (VDR) (AID 2283022; active = hit-call score of the fitted dose curve at least 0.9, where 1 is the maximum). The procedure, abridged:
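HepG2 cells were transiently transfected with GAL4-UAS reporter units and a chimeric VDR-Gal4 construct, then dosed for 24 hours. Reporter mRNA was quantified by RT-PCR, fluorescent labeling, HpaI digestion and capillary electrophoresis; gain of signal analysed vs DMSO.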

Assay [4] in a line: BSK_3C_SRB: Viability Assessment in the BioMAP Diversity Plus: 3C Assay (AID 2283023).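 Note: fitted both ways against DMSO so a hit may be signal rise or drop.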 The note with it: primary human endothelial cells (HUVEC). The procedure, abridged: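 Human umbilical vein endothelial cells in the 3C system, treated 24 h. Total protein measured by 0.1% sulforhodamine B staining after 10% TCA fixation, read at 560 nm; bidirectional fit versus DMSO.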
Read-out in assay [5]: Matrix Metallopeptidase 1 (MMP1), MMP1 (gene 4312)
Description: BSK_BE3C_MMP1: BioMAP Diversity Plus: BE3C Assay for Matrix Metallopeptidase 1 (MMP1) Biomarker Activity (AID 2283024). The conditions noted are these: primary human bronchial epithelial cells; actives raise or lower the signal. In a few lines: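 Human bronchial epithelial cells (BE3C system) exposed to compound for 24 h; MMP1 then quantified by ELISA. Activity was fitted in both directions relative to DMSO.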

Read-out in assay [6]: Pselectin, SELP (gene 6403)
Description: BSK_4H_Pselectin: BioMAP Diversity Plus: 4H Assay for Pselectin Biomarker Activity (AID 2283026). The note with it: primary human endothelial cells (HUVEC); actives raise or lower the signal. In a few lines:
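ELISA read-out of P-selectin on human umbilical vein endothelium after 24 h of dosing. Values derive from bidirectional fitting relative to DMSO. Parallel SRB protein staining flagged overt cytotoxicity.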

Assay [7] in a line: BSK_4H_SRB: Viability Assessment in the BioMAP Diversity Plus: 4H Assay (AID 2283027).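 Note: cells exposed to compound for 24 h before staining.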 The conditions noted are these: primary human endothelial cells (HUVEC). The procedure, abridged:
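Human umbilical vein endothelial cells, 24 h after chemical dosing; total protein measured by 0.1% sulforhodamine B staining after 10% TCA fixation, read at 560 nm. Bidirectional fitting against DMSO.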

A short description of assay [8]: BSK_BE3C_SRB: Viability Assessment in the BioMAP Diversity Plus: BE3C Assay (AID 2283028). The note with it: primary human bronchial epithelial cells. The procedure, abridged: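 Human bronchial epithelial primary cells in confluent culture, 24 h after chemical dosing; total protein by 0.1% SRB staining after 10% TCA fixation, read at 560 nm. Bidirectional fitting versus DMSO baseline.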

Read-out in assay [9]: Urokinase-type plasminogen activator receptor (uPAR), PLAUR (gene 5329)
Description: BSK_4H_uPAR: BioMAP Diversity Plus: 4H Assay for Urokinase-type plasminogen activator receptor (uPAR) Biomarker Activity (AID 2283030). The note with it: primary human endothelial cells (HUVEC); actives raise or lower the signal. In a few lines:
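Human umbilical vein endothelial cells in the 4H system, 24 h after chemical dosing. Cell-surface uPAR measured by ELISA, fitted in both directions versus DMSO; cytotoxicity checked by SRB total protein in parallel cultures.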

Read-out in assay [10]: Vascular endothelial growth factor receptor 2 (Homo sapiens) (UniProt P35968)
Description: BSK_4H_VEGFRII: BioMAP Diversity Plus: 4H Assay for Vascular endothelial growth factor receptor 2 (VEGFR2) Biomarker Activity (AID 2283031). The note with it: primary human endothelial cells (HUVEC); actives raise or lower the signal. In a few lines: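 Primary human umbilical vein endothelial cells (4H system), 24 h exposure; cell-surface VEGFR2 measured by ELISA. Bidirectional fitting versus DMSO; cytotoxicity checked in parallel by SRB total-protein staining.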

Read-out in assay [11]: Human Leukocyte Antigen - DR isotype (HLADR), HLA-DRA (gene 3122)
Nature of the assay: BSK_BE3C_HLADR: BioMAP Diversity Plus: BE3C Assay for Human Leukocyte Antigen - DR isotype (HLADR) Biomarker Activity (AID 2283032). The note with it: primary human bronchial epithelial cells; actives raise or lower the signal. In a few lines:
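ELISA read-out of HLA-DR on human lung bronchial epithelial primary cells, measured 24 h post-dosing. Both increases and decreases were scored relative to DMSO vehicle.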

Read-out in assay [12]: Vascular cell adhesion molecule 1 (VCAM1), VCAM1 (gene 7412)
Description: BSK_4H_VCAM1: BioMAP Diversity Plus: 4H Assay for Vascular cell adhesion molecule 1 (VCAM1) Biomarker Activity (AID 2283033).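 Note: cell-surface VCAM-1 protein measured by ELISA.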 The conditions noted are these: primary human endothelial cells (HUVEC); actives raise or lower the signal. The procedure, abridged:
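ELISA read-out of VCAM-1 on human umbilical vein endothelium 24 hours after chemical dosing; gain or loss of signal was fitted relative to DMSO, with sulforhodamine B staining of parallel cultures flagging overt cytotoxicity.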

Read-out in assay [13]: Monokine induced gamma interferon (MIG), CXCL9 (gene 4283)
Description: BSK_BE3C_MIG: BioMAP Diversity Plus: BE3C Assay for Monokine induced gamma interferon (MIG) Biomarker Activity (AID 2283035).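 Note: MIG protein measured by ELISA in BE3C cultures after 24 h of dosing.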 The conditions noted are these: primary human bronchial epithelial cells; actives raise or lower the signal. In a few lines:
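Primary human bronchial epithelial cells treated for 24 h; MIG levels measured by ELISA, fitted bidirectionally versus DMSO. Parallel SRB total-protein staining assessed cytotoxicity.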

Read-out in assay [14]: Plasminogen activator inhibitor-1 (PAI1), SERPINE1 (gene 5054)
Nature of the assay: BSK_BE3C_PAI1: BioMAP Diversity Plus: BE3C Assay for Plasminogen activator inhibitor-1 (PAI1) Biomarker Activity (AID 2283037). The conditions noted are these: primary human bronchial epithelial cells; actives raise or lower the signal. The procedure, abridged:
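Primary human lung bronchial epithelial cells; chemical dosing; 24 h; PAI-1 measured by ELISA; bidirectional fit referenced to DMSO as negative control.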

Read-out in assay [15]: Urokinase-type plasminogen activator receptor (uPAR), PLAUR (gene 5329)
Description: BSK_BE3C_uPAR: BioMAP Diversity Plus: BE3C Assay for Urokinase-type plasminogen activator receptor (uPAR) Biomarker Activity (AID 2283039).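 Note: cells exposed to compound for one day before measurement.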 The note with it: primary human bronchial epithelial cells; actives raise or lower the signal. The procedure, abridged: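 Human bronchial epithelial primary cells; chemical exposure 24 h; uPAR by ELISA; bidirectional fit vs DMSO control.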

Assay [16] in a line: BSK_3C_Vis: BioMAP Diversity Plus: 3C Assay for Morphology Visualization (AID 2283025).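 Note: light microscopy image of cell morphology used as background control; fitted both ways so gain or loss versus DMSO counts.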 The note with it: primary human endothelial cells (HUVEC). In a few lines: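 Chemicals were added to primary human umbilical vein endothelium, cells were incubated 24 h, and morphology was then visualized by light microscopy. Gain or loss of signal was fitted bidirectionally relative to DMSO.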

Read-out in assay [17]: Thrombomodulin, THBD (gene 7056)
Nature of the assay: BSK_3C_Thrombomodulin: BioMAP Diversity Plus: 3C Assay for Thrombomodulin Biomarker Activity (AID 2283029). The note with it: primary human endothelial cells (HUVEC); actives raise or lower the signal. The procedure, abridged: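 Read-out is ELISA of thrombomodulin on human umbilical vein endothelium 24 h after chemical dosing. Gain or loss of signal is scored relative to DMSO. Overt cytotoxicity is checked in parallel cultures by sulforhodamine B staining.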

Read-out in assay [18]: Transforming growth factor beta 1 (TGFb1), TGFB1 (gene 7040)
Description: BSK_BE3C_TGFb1: BioMAP Diversity Plus: BE3C Assay for Transforming growth factor beta 1 (TGFb1) Biomarker Activity (AID 2283036;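 note: TGF-b1 protein level measured by ELISA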). The conditions noted are these: primary human bronchial epithelial cells; actives raise or lower the signal. In a few lines: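 Primary human lung bronchial epithelial cells; compound exposure 24 h; TGF-b1 by ELISA; bidirectional fit, DMSO baseline. Parallel SRB total-protein staining for cytotoxicity.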

Read-out in assay [19]: urokinase plasminogen activator (uPA), PLAU (gene 5328)
Description: BSK_BE3C_uPA: BioMAP Diversity Plus: BE3C Assay for urokinase plasminogen activator (uPA) Biomarker Activity (AID 2283038).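 Note: uPA protein level quantified by ELISA in cell cultures; uPA read one day after compound addition.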 The conditions noted are these: primary human bronchial epithelial cells; actives raise or lower the signal. The procedure, abridged:
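Primary human bronchial epithelial cells, uPA measured by ELISA 24 h after dosing. Bidirectional change relative to DMSO; cytotoxicity checked in parallel cultures by sulforhodamine B total-protein staining.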

Read-out in assay [20]: Interferon-gamma inducible Protein 10 (IP10), CXCL10 (gene 3627)
Description: BSK_BE3C_IP10: BioMAP Diversity Plus: BE3C Assay for Interferon-gamma inducible Protein 10 (IP10) Biomarker Activity (AID 2283034). The note with it: primary human bronchial epithelial cells; actives raise or lower the signal. The procedure, abridged:
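Chemical is dosed onto human lung bronchial epithelial primary cells, cultures are incubated 24 h, and IP-10 is then quantified by ELISA. Gain or loss of signal is fitted in both directions relative to DMSO.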

Records with an inconclusive call do not appear. Active and inactive are the calls of the source. Rule for the calls, unless noted: active = hit-call score of the fitted dose curve at least 0.9, where 1 is the maximum; inactive = score below 0.9.

One may read the AC50 as the concentration giving half of the maximal activity seen.

human Vitamin D Receptor (VDR), VDR (gene 7421), sequence (P11473 whole entry, looked up, the tested form may be a part): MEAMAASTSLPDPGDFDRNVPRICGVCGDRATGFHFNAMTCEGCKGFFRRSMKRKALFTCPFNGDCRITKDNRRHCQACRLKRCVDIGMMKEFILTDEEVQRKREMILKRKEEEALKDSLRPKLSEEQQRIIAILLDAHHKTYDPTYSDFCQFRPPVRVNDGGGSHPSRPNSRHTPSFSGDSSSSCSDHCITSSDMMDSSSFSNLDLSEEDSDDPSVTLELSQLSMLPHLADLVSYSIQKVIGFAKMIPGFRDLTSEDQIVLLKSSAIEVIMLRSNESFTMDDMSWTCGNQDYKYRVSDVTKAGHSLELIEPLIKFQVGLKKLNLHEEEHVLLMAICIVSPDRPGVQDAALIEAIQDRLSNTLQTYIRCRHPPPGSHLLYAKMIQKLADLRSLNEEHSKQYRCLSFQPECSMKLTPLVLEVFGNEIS

As for `C=CC(=O)OCC(F)(F)C(F)(F)C(F)(F)C(F)(F)C(F)(F)C(F)(F)C(F)(F)F`, the outcome in assay [1], in [2], in [3], in assay [4], in [5] and in assay [6] was inactive. In addition, the outcome in assay [7], in [8], in [9], in assay [10], in [11] and in assay [12] was inactive. For the same compound, the outcome in assay [13], in assay [14] and in assay [15] was inactive.

As for `CCN(CC)c1ccc2c(C)cc(=O)oc2c1`, the result in assay [1], in assay [2], in [4], in [5], in assay [6] and in assay [7] was inactive. Moreover, the result in assay [8], in [17], in [9], in assay [10], in assay [11] and in assay [12] was inactive. Further, the outcome in [13], in [18] and in assay [14] was inactive. Besides, the AC50 in assay [16] is 37.5 µM (active).

On to `COC(=O)CCC(F)(F)C(F)(F)C(F)(F)C(F)(F)F`, for which the result in assay [1], in [2], in [3], in [4], in assay [5] and in assay [6] was inactive. In addition, the result in [7], in assay [8], in assay [17], in [9], in [10] and in assay [11] was inactive. Further, the outcome in assay [12], in [13], in assay [14], in [19] and in assay [15] was inactive.

As to `O=S(=O)(OCC(F)F)C(F)(F)F`, the result in [1], in assay [2], in assay [3], in [4], in assay [5] and in [6] was inactive. Also, the outcome in [7], in assay [8], in assay [9], in [10], in assay [11] and in assay [12] was inactive. The outcome in [20], in assay [13] and in assay [14] was inactive.

`O=C(O)C(F)(F)C(F)(F)C(F)(F)F`: the result in assay [1], in assay [2], in assay [3], in [4], in [5] and in assay [6] was inactive. In addition, the outcome in assay [7], in assay [8], in [9], in [10], in assay [11] and in assay [12] was inactive. Also, the outcome in assay [20], in [13], in assay [14] and in assay [15] was inactive.

For the compound `FC(F)(F)C(F)(F)C(F)(F)C(F)(F)C(F)(F)C(F)(F)C(F)(F)C(F)(F)F`, the outcome in assay [1], in assay [2], in [3], in assay [4], in assay [5] and in assay [6] was inactive. Besides, the result in assay [7], in assay [8], in assay [9], in assay [10], in assay [11] and in assay [12] was inactive. The outcome in [20], in assay [13], in [14] and in assay [19] was inactive.
